Test results taken from ChEMBL document CHEMBL2218924, “A broad activity screen in support of a chemogenomic map for kinase signalling research and drug discovery” (Biochem J, 2013).

How the values were obtained:
[1] = target: Calcium/calmodulin-dependent protein kinase type 1 (Homo sapiens) (UniProt Q14012); conditions: at 1 µM
[2] = target: Calcium/calmodulin-dependent protein kinase type 1 (Homo sapiens) (UniProt Q14012); conditions: at 10 µM
[3] = target: Calcium/calmodulin-dependent protein kinase type II subunit beta (Homo sapiens) (UniProt Q13554); conditions: at 1 µM
Chain of Calcium/calmodulin-dependent protein kinase type II subunit beta (Homo sapiens) (Q13554 whole entry): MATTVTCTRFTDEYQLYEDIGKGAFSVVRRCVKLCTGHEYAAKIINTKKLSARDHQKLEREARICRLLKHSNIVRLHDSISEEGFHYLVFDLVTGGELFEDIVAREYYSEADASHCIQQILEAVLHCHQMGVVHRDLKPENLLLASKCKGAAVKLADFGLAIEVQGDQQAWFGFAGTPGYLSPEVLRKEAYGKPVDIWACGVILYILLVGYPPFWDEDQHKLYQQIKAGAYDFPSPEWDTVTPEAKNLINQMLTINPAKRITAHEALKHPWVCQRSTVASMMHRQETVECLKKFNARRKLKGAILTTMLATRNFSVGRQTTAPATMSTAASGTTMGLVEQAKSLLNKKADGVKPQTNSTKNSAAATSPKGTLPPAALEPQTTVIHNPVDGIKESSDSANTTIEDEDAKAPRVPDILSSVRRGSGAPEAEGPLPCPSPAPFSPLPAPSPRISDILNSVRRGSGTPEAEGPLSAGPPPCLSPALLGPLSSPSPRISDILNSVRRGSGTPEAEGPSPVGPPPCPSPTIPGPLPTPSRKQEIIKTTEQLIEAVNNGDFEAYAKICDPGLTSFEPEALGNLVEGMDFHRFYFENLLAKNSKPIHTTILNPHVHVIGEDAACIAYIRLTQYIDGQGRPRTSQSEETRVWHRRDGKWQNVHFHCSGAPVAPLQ

[4] = target: Calcium/calmodulin-dependent protein kinase type II subunit beta (Homo sapiens) (UniProt Q13554); conditions: at 10 µM
[5] = target: Calcium/calmodulin-dependent protein kinase type II subunit gamma (Homo sapiens) (UniProt Q13555); conditions: at 1 µM
Chain of Calcium/calmodulin-dependent protein kinase type II subunit gamma (Homo sapiens) (Q13555 whole entry): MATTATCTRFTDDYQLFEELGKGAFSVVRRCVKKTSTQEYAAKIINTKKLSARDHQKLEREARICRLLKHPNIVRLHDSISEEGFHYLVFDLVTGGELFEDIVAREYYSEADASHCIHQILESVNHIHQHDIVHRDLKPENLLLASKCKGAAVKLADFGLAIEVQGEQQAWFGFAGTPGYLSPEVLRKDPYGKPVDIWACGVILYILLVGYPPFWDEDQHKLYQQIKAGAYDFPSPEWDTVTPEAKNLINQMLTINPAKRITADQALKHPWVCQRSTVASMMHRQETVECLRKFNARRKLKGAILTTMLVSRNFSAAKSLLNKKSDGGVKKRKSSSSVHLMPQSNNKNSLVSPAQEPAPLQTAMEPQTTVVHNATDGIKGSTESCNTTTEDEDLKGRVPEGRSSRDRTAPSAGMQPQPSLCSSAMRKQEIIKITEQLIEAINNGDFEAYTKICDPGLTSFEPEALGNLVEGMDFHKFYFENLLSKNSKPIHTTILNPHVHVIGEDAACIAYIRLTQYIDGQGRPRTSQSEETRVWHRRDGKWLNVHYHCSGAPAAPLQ

[6] = target: Calcium/calmodulin-dependent protein kinase type II subunit gamma (Homo sapiens) (UniProt Q13555); conditions: at 10 µM
[7] = target: Calcium/calmodulin-dependent protein kinase type II subunit delta (Homo sapiens) (UniProt Q13557); conditions: at 1 µM
Chain of Calcium/calmodulin-dependent protein kinase type II subunit delta (Homo sapiens) (Q13557 whole entry): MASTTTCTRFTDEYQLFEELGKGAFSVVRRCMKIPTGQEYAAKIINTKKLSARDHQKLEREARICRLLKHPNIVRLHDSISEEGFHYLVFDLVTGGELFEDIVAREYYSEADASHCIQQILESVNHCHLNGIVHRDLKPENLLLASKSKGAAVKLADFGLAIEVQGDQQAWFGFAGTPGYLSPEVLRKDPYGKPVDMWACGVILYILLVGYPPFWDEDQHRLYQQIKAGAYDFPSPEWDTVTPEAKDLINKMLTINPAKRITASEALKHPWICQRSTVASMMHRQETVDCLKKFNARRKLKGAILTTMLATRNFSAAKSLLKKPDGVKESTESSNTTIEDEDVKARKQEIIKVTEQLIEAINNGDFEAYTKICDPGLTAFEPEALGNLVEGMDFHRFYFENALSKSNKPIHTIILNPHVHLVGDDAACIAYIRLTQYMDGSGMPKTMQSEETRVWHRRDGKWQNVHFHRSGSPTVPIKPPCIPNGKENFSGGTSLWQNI

[8] = target: Calcium/calmodulin-dependent protein kinase type II subunit delta (Homo sapiens) (UniProt Q13557); conditions: at 10 µM
[9] = target: T1, Calcium/calmodulin-dependent protein kinase type IV (Homo sapiens) (UniProt Q16566); conditions: at 1 µM
T1 sequence (whole entry): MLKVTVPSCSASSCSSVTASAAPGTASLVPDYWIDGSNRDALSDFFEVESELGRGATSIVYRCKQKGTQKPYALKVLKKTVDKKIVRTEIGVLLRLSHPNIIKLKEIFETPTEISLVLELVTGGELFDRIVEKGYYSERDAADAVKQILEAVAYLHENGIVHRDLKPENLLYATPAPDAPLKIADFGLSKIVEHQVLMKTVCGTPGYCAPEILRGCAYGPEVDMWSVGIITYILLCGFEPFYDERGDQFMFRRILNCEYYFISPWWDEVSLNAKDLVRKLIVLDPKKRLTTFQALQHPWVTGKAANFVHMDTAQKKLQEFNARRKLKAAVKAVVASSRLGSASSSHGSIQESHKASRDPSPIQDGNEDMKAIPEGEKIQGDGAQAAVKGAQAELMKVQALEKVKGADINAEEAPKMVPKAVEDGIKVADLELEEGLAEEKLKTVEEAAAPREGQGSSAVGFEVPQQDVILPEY

[10] = target: T1, Calcium/calmodulin-dependent protein kinase type IV (Homo sapiens); conditions: at 10 µM

Chain of Calcium/calmodulin-dependent protein kinase type 1 (Homo sapiens) (Q14012 whole entry, looked up): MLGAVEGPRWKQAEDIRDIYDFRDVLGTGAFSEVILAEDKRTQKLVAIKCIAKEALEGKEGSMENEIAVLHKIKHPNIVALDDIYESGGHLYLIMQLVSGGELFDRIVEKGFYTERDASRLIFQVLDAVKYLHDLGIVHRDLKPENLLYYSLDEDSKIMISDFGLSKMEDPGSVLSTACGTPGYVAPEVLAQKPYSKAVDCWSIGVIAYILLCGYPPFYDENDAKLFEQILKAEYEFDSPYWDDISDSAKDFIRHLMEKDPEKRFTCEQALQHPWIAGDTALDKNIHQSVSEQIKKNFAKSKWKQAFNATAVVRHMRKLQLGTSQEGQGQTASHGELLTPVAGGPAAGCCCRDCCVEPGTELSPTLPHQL

Structure (SMILES) | residual activity [1] [%] | residual activity [2] [%] | residual activity [3] [%] | residual activity [4] [%] | residual activity [5] [%] | residual activity [6] [%] | residual activity [7] [%] | residual activity [8] [%] | residual activity [9] [%] | residual activity [10] [%]
Cn1cc(/C=C2\C(=O)Nc3ccc(S(N)(=O)=O)cc32)c2ccccc21 | 54 | 12 | 65 | 58 | 23 | -1 | 23 | 7 | 120 | 62
O=c1cc(-c2cccc3c2Sc2ccccc2S3)oc(N2CCOCC2)c1 | 113 | 87 | 96 | 82 | 101 | 85 | 96 | 84 | 114 | 98
COc1ccc(C(=O)Nc2sc3c(c2C(N)=O)CCCC3)cc1OC | 102 | 75 | 83 | 73 | 86 | 66 | 86 | 66 | 107 | 85
c1ccc(-c2n[nH]cc2-c2ccnc3ccccc23)nc1 |  | 83 | 96 | 68 | 94 | 69 | 96 | 80 | 139 | 78
Cn1cnc2cc3c(Nc4cccc(Br)c4)ncnc3cc21 | 103 | 54 | 93 | 89 | 85 | 43 | 97 | 52 | 105 | 86
O=C1Nc2ccc(Br)cc2/C1=C\c1cc2c([nH]1)CCCC2 | 105 |  | 72 | 69 | 20 | 16 | 18 | 20 | 135 | 
COc1cc2ncnc(Nc3ccc(NC(=O)c4ccccc4)cc3)c2cc1OC | 99 | 41 | 102 | 94 |  |  | 108 | 91 |  | 95
O=C1c2ccccc2-[n+]2ccc3c([nH]c4ccccc43)c21 | 81 | 68 | 92 | 76 | 103 | 78 | 95 | 81 | 102 | 93
CCN(CC)C(=O)c1ccc(Nc2nc(OCC3CCCCC3)c3nc[nH]c3n2)cc1 | 70 | 19 | 98 | 51 | 102 | 51 |  | 49 | 82 | 28
CC#CC(=O)Nc1cc2c(Nc3ccc(F)c(Cl)c3)ncnc2cn1 | 98 | 80 | 91 | 84 | 108 | 93 | 107 | 97 | 121 | 87
COc1cc2ncc(-c3ccccc3)nc2cc1OC |  |  | 100 | 82 |  | 78 |  | 80 |  | 60
COc1ccc(S(=O)(=O)N(CCO)c2ccccc2CN(C)C/C=C/c2ccc(Cl)cc2)cc1 | 92 | 38 | 96 | 20 | 107 | 67 | 101 | 47 | 106 | 92
CN(C)CCCn1cc(C2=C(c3c[nH]c4ccccc34)C(=O)NC2=O)c2ccccc21 | 89 | 49 | 63 | 18 | 28 | 6 | 16 | 5 | 88 | 45
Oc1c2ccccc2c2c3c(cccc13)N=N2 | 77 | 32 |  |  | 37 | 8 | 43 | 8 | 73 | 24
c1ccc2c(-c3ccncc3)c[nH]c2c1 | 106 | 84 | 47 | 10 | 79 | 26 |  | 30 |  | 90
O=C1Nc2ccccc2/C1=C1/Nc2ccccc2/C1=N\OCCC(O)CO (configuration not stated) | 64 | 15 | 27 | 4 | 6 | 0 | 6 | 1 | 15 | 9
c1ccc(-c2n[nH]c3c2oc2ccccc23)cc1 | 115 | 136 | 87 | 36 | 81 | 25 | 79 | 22 |  | 90
Cc1cc2ncc(-c3ccccc3)nc2cc1C |  | 89 | 101 | 92 |  | 94 |  | 81 | 108 | 100

Structure (SMILES) | residual activity [1] [%] | residual activity [2] [%] | residual activity [3] [%] | residual activity [4] [%] | residual activity [5] [%] | residual activity [6] [%] | residual activity [7] [%] | residual activity [8] [%] | residual activity [9] [%] | residual activity [10] [%]
Oc1ccc(Nc2nc(-c3ccc(Cl)cc3)cs2)cc1 | 94 | 53 | 98 | 92 | 98 | 89 | 102 | 98 | 102 | 114
O=Nc1c(-c2c(O)[nH]c3ccccc23)[nH]c2ccccc12 | 72 | 21 | 33 | 11 | 12 | 1 | 10 | 2 | 66 | 10
N#CCCc1ccc2c(c1)-c1[nH]c3ccc([N+](=O)[O-])cc3c1CC(=O)N2 |  |  | 54 | 32 | 6 | 1 | 10 | 3 |  | 
CC(C)n1cnc2/c(=N/c3cccc(Cl)c3)nc(NCCO)[nH]c21 | 87 | 71 | 75 | 41 | 13 | 6 | 19 | 11 | 103 | 66
CC(=O)O/N=C1\C(=C2\C(=O)Nc3cc(Br)ccc32)Nc2ccccc21 | 82 | 50 | 79 | 27 | 23 | 4 | 17 | 4 | 100 | 90
Oc1n[nH]c2nnc(-c3c(-c4ccccc4)nn4ccccc34)cc12 | 92 | 79 | 91 | 80 | 90 | 78 | 87 | 82 | 105 | 96
O=[N+]([O-])c1ccc(-c2nc(-c3ccc(F)cc3)c(-c3ccncc3)[nH]2)cc1 | 113 | 81 | 102 | 92 |  |  | 113 | 99 | 101 | 92
O=C(O)c1ccc2c3c1cccc3c(=O)n1c3ccccc3nc21 | 108 | 117 | 88 | 51 | 88 | 31 | 80 | 31 | 94 | 21
O=C(Nc1cccc(Nc2nccc(Nc3cccc(C(F)(F)F)c3)n2)c1)C1CC1 | 86 | 31 | 100 | 38 | 76 | 12 | 66 | 19 | 84 | 62
N#CC(C#N)=C(N)/C(C#N)=C/c1ccc(O)cc1 |  |  | 96 | 90 | 116 | 95 |  |  |  | 
C[C@@H](N)[C@H]1CC[C@H](C(=O)Nc2ccncc2)CC1 | 123 | 125 |  |  | 100 | 89 | 107 | 92 | 90 | 90
Cc1cccc(-c2[nH]c(C(C)(C)C)nc2-c2ccc3c(c2)OCO3)n1 |  |  | 93 | 88 |  | 99 | 105 | 99 | 129 | 88
Cc1cc(Nc2nc(-c3ccccc3)nc3ccccc23)n[nH]1 | 61 | 13 |  | 42 | 60 | 16 | 63 | 20 | 47 | 15
O=C1NC(=O)c2cc(Nc3ccc(F)cc3)c(Nc3ccc(F)cc3)cc21 | 109 | 71 | 85 | 50 | 111 | 102 | 110 | 88 | 119 | 66
O=c1c2ccccc2[nH]c(=S)n1CCN1CCC(=C(c2ccc(F)cc2)c2ccc(F)cc2)CC1 | 110 | 113 | 102 | 79 | 115 | 100 | 105 | 91 | 108 | 95
CCC(=O)Nc1ccc2ncnc(Nc3cccc(Br)c3)c2c1 | 96 | 98 | 90 | 80 | 100 | 74 | 109 | 79 | 123 | 73
Cc1nc(-c2ccccc2)c(-c2ccncc2)o1 | 104 | 89 | 97 | 86 | 97 | 83 | 104 | 81 | 108 | 112
